# Measurements: PubChem BioAssay AID588689 (Southern Research Specialized Biocontainment Screening …, 2011)
# In all, about 340,000 compounds went through this assay and about 1,000 (0.29%) were called active. Rule as the data show it: inconclusive = inhibition above about 29% without an active follow-up result; inactive = below that. The list is a sample of the results. Entries with a potency or affinity are not part of this list.
# Molecular target: Genome polyprotein (Dengue virus type 2 (strain 16681-PDK53)) (UniProt P29991)
# Assay: Dengue-2 NS5 methyltransferase inhibitors, primary screen, biochemical, confirmation dose response (AID 588689)
# Settings: Dengue-2 NS5 methyltransferase capping enzyme assay, at 25 µM, stronger effect = higher value
# [1] = measured here: pilot screen replicate inhibition
Structure (SMILES),inhibition,inhibition [1]
CCc1nnc(NC(=O)CSc2nc(-c3ccc(OC)cc3)ns2)s1,-9.71% (inactive),
CN(C)c1ccc(C(=O)c2ccccc2C(=O)O)c(O)c1,-0.81% (inactive),
CCN(CC)c1ccc(C(=O)c2ccccc2C(=O)O)c(O)c1,8.17% (inactive),6.25%
Cc1nc(N)nc(N(C)c2ccccc2)c1Br,3.09% (inactive),
O=C(COC(=O)C1CCN(S(=O)(=O)c2cccc3cccnc23)CC1)c1ccc([N+](=O)[O-])cc1,-7.6% (inactive),
O=S(=O)(Cc1ccccc1)N1CCN(Cc2ccc(F)cc2Cl)CC1,-4.55% (inactive),
COc1cc(C(c2c(C)[nH][nH]c2=O)c2c(C)[nH][nH]c2=O)cc(OC)c1OC,1.7% (inactive),
COc1ccc(C(C[N+](=O)[O-])c2c(C)[nH]n(-c3ccccc3)c2=O)cc1 (stereo not given),-13.7% (inactive),
COc1ccc(N=C(c2ccccc2)c2c(C)[nH]n(-c3ccccc3)c2=O)c(OC)c1,-10.3% (inactive),
COc1ccc(C(c2c(C)n(C)n(-c3ccccc3)c2=O)c2c(C)n(C)n(-c3ccccc3)c2=O)cc1OC,-2.72% (inactive),
Nc1nccc(/C=C/c2c(Cl)cccc2Cl)n1,-5.43% (inactive),
Cn1c(=O)c2c(SCc3ccccc3)nc(C3CC3)nc2n(C)c1=O,-11.1% (inactive),
CC(C)(C)OC(=O)C[C@H]1C/C=C\C[C@@H](CC(=O)N(CCO)Cc2ccccc2)C(=O)N[C@@H](Cc2ccccc2)COC1=O,1.65% (inactive),
CCOC(=O)C1CCN(C(=O)C2CCN(S(=O)(=O)c3ccc4c(c3)CC(C)N4C(C)=O)CC2)CC1 (stereo not given),2.72% (inactive),
O=C(C1CCN(Cc2ccc(Cl)cc2)CC1)N1CCN(C(c2ccccc2)c2ccccc2)CC1,-2.91% (inactive),
O=C(O)c1ccc2c(c1)C(=O)N(c1cccc(C(=O)/C=C/c3ccccc3)c1)C2=O,-7.15% (inactive),
O=C(O)c1ccc2c(c1)C(=O)N(c1ccc(Nc3ccccc3)cc1)C2=O,7.94% (inactive),
O=C(c1ccccc1)c1ccccc1,-1.45% (inactive),
O=C(c1ccccc1)c1ccccc1C(=O)c1ccccc1,1.31% (inactive),
Cc1ccc(CN2[C@@H]3c4ccccc4C[C@@H]3OCCS2(=O)=O)cc1,-4.81% (inactive),
O=C(NCCc1ccccc1)c1cnc2ccccn2c1=O,1.36% (inactive),
O=C1c2ccccc2-c2cccnc21,-0.66% (inactive),

Structure (SMILES),inhibition,inhibition [1]
COc1cc(CCNC2=CC(=O)c3ncccc3C2=O)ccc1O,-6.94% (inactive),
COc1ccc(C2=NN(c3ccccc3)C(=O)/C2=C\c2ccc(O)c(OC)c2)cc1,8.85% (inactive),
COc1ccc(/C=C2/C(=O)N(c3cccc(F)c3)N=C2C)c(OC)c1,16.7% (inactive),
CCOC(=O)CC1=NN(c2ccccc2)C(=O)/C1=C\c1ccc(N(C)C)cc1,13.3% (inactive),
COC(=O)CC1=NN(c2ccc(OC)cc2)C(=O)/C1=C\c1ccc(Cl)cc1,-4.74% (inactive),
O=C(CN1C(=O)c2ccccc2C1=O)OCC(=O)c1ccc(F)cc1,5.07% (inactive),
COc1cc(C(=O)NCC(c2ccco2)N2CCOCC2)cc(OC)c1OC (stereo not given),-3.67% (inactive),
CCOc1ccc(CCN2C(=S)N([C@@H](CC(C)C)CN3CCCC3CN3C(=S)NC[C@@H]3CC(C)C)C[C@@H]2Cc2ccccc2)cc1 (stereo not given in full),0.65% (inactive),
O=C(c1ccc(NC(=S)Nc2ccc(Cl)c(Cl)c2)cc1)N1CCCC1,-10.3% (inactive),
Cc1ccc(S(=O)(=O)CC(=O)c2cc3cccc(C)c3oc2=O)cc1,5.44% (inactive),
COc1cccc2cc(C(=O)CS(=O)(=O)c3ccc(C)cc3)c(=O)oc12,10.9% (inactive),
COCCCNC(=O)/C=C/c1c(Cl)cccc1Cl,-0.74% (inactive),
Cc1cc(N2C(=O)C(O)=C(C(=O)c3ccco3)C2c2cccc(Cl)c2)no1 (stereo not given),-4.65% (inactive),
CCOc1ccc(C2C(C(=O)c3ccc(C)o3)=C(O)C(=O)N2c2cc(C)on2)cc1OC (stereo not given),4.09% (inactive),
COC(=O)c1ccc(C2C(C(=O)c3ccc(C)o3)=C(O)C(=O)N2c2cc(C)on2)cc1 (stereo not given),-3.53% (inactive),
COc1cccc(C2C(C(=O)c3ccc(C)o3)=C(O)C(=O)N2c2cc(C)on2)c1 (stereo not given),-1.77% (inactive),
Cc1cc(N2C(=O)C(O)=C(C(=O)c3ccco3)C2c2cccc(O)c2)no1 (stereo not given),-4.44% (inactive),
Cc1cc(N2C(=O)C(O)=C(C(=O)c3ccc(C)o3)C2c2cccc(Cl)c2)no1 (stereo not given),10.9% (inactive),
O=C(NCN1CCN(c2ccccn2)CC1)c1cnccn1,-4.12% (inactive),
O=C(Nc1cccc([N+](=O)[O-])c1)c1cc(S(=O)(=O)Nc2ccccn2)ccc1Cl,0.65% (inactive),
O=C(COC(=O)CSc1ccc([N+](=O)[O-])cc1)NCC1CCCO1 (stereo not given),5.91% (inactive),
Cc1cc(=O)n(C)c2ccccc12,-7.77% (inactive),

Structure (SMILES),inhibition,inhibition [1]
COc1ccc2c(c1)c1ccc3c(c1n2C)C(=O)C=CC3=O,5.87% (inactive),
Cc1ccc(C)c2c1c1ccccc1n2C,0.78% (inactive),
Cc1ccc2c(c1)c1ccc3c(c1n2C)C(=O)C=CC3=O,47.6% (inactive),
CCC(C)NC(=O)CCSCCC(=O)NC(C)CC (stereo not given),-4.42% (inactive),
CCCC(C)C(=O)Nc1ccc(S(N)(=O)=O)cc1 (stereo not given),-3.64% (inactive),
CCOC(=O)C1CCCN(S(=O)(=O)NC[C@H]2O[C@@H](n3cnc4c(N)ncnc43)[C@H](O)[C@@H]2O)C1 (stereo not given in full),-8.6% (inactive),-4.29%
Fc1cnc(N2CCc3ccccc32)nc1N1CCc2ccccc21,-0.68% (inactive),
Cc1ccc(C(=O)O)cc1-c1ccc(C=C2C(=O)c3ccccc3C2=O)o1,-0.73% (inactive),
O=C1C(=Cc2ccco2)C(=O)c2ccccc21,-4.01% (inactive),
Cc1cc(C(=O)O)ccc1-n1c(C)cc(C=C2C(=O)c3ccccc3C2=O)c1C,-19.9% (inactive),
O=C(O)c1ccc2c(c1)C(=O)N(Cc1ccco1)C2=O,5.56% (inactive),
Cc1ccc(C=C2C(=O)c3ccccc3C2=O)o1,1.92% (inactive),
O=C(O)c1ccc2c(c1)C(=O)N(N1C(=O)c3ccccc3C1=O)C2=O,5.13% (inactive),
COc1cc(COC(=O)c2cnc(C)cn2)c(OC)cc1Br,7.48% (inactive),
Cc1cc(Br)ccc1SCC(=O)OCC(=O)NCc1ccco1,13.5% (inactive),
COC(=O)CCC(=O)COc1ccccc1C#N,-1.61% (inactive),
O=S(=O)(O)c1cc(O)c(N=Nc2ccc(O)cc2O)c2ccccc12,22.4% (inactive),
Oc1ccc(N=Nc2ccc(Br)cc2)c(O)c1,7.83% (inactive),
CCOc1ccc(-n2c(=S)sc3c(=O)n(-c4ccccc4)c(SCC(=O)O)nc32)cc1,-5.28% (inactive),
CCOC(=O)CSc1nc2c(sc(=S)n2-c2ccc(OCC)cc2)c(=O)[nH]1,0% (inactive),
CC(C)N1C(=O)C(=O)N(CC(=O)N2c3ccccc3NC(=O)CC2C)C1=O (stereo not given),4.36% (inactive),
COCC(C)NC(=O)c1cc(-c2ccccc2OC)on1 (stereo not given),-5.61% (inactive),

Structure (SMILES),inhibition,inhibition [1]
CCOC(=O)C1=CN2CCC[C@H]2CC1=O,-9.17% (inactive),
CCOC(=O)C1=CN2CCCC[C@@H]2CC1=O,-4.81% (inactive),
Cc1ccc(S(=O)(=O)NCCC(=O)N2CCC(Cc3ccccc3)CC2)cc1,-2.89% (inactive),
CCN(CC(=O)Nc1ccccc1C(F)(F)F)C(=O)c1ccc2c(c1)NC(=O)C(C)S2 (stereo not given),-4.95% (inactive),
NC(=O)C1CCN(C(=O)c2ccc3c(=O)n(Cc4ccco4)c(SCc4ccc([N+](=O)[O-])cc4)nc3c2)CC1,12.3% (inactive),
CC1(NC(=O)N2CCOCC2)CCS(=O)(=O)C1 (stereo not given),0% (inactive),
CC1(C)CC(=O)C(C(C2=C(O)CC(C)(C)CC2=O)c2ccc(Cl)c([N+](=O)[O-])c2)C(=O)C1 (stereo not given),-1.46% (inactive),
CC1(C)CC(=O)C(C(C2=C(O)CC(C)(C)CC2=O)c2ccc([N+](=O)[O-])cc2)C(=O)C1 (stereo not given),1.82% (inactive),
COc1cc(C(=O)NCC(=O)N2CCN(S(=O)(=O)c3ccccc3C(F)(F)F)CC2)cc(OC)c1OC,-3.36% (inactive),
C=CSc1sc(Cl)c(N2CCOCC2)c1[N+](=O)[O-],0% (inactive),
O=c1sc2ccccc2c(N2CCOCC2)c1[N+](=O)[O-],-3.49% (inactive),
NN1C(=O)/C(=C2/Sc3ccccc3N2CCCS(=O)(=O)O)SC1=S,-12.9% (inactive),
CC1CN(C2=NC(=O)/C(=C3/C(=O)N(Cc4ccc(F)cc4)c4ccccc43)S2)CC(C)O1 (stereo not given),-3.91% (inactive),
O=C(O)CCN1C(=O)/C(=C2\C(=O)N(Cc3ccccc3Cl)c3ccccc32)SC1=S,22.2% (inactive),
O=C(O)CCN1C(=O)C(=C2CCCCCC2)SC1=S,10.4% (inactive),
COCCN1C(=O)/C(=C2/C(=O)N(CC(=O)Nc3ccccc3Cl)c3ccccc32)SC1=S,6.48% (inactive),
CN1C(=O)/C(=C2\SC(=S)N(CCCCCC(=O)O)C2=O)c2ccccc21,-1.55% (inactive),
CC(C)NC(=O)COC(=O)c1ccccc1Oc1ccccc1,-2.2% (inactive),
CCOC(=O)C1=C(C)N=c2s/c(=C\c3ccc(OCC(=O)O)c(OC)c3)c(=O)n2C1c1ccc(OC)cc1 (stereo not given),-8.46% (inactive),
CCOC(=O)C1=C(C)N=c2s/c(=C3/C(=O)Nc4ccccc43)c(=O)n2C1c1ccc(C)cc1 (stereo not given),22.8% (inactive),
O=C(NN=C1CCCC1)c1ccc(Cl)cc1,-2.6% (inactive),
O=C1CCC/C(=N\NC(=O)COc2ccc(Cl)cc2)C1,3.18% (inactive),
